# Experimental data from PubChem BioAssay (Tox21).
# Several values for one entry are separate records, joined by “and”; a condition that tells them apart may be missing. Equal entries are not always repeated. Inconclusive results are not listed. Entries that show only a call come without a potency. Unmarked numbers belong to inactive results. Activity calls are given as the source filed them. Unless noted, calls follow the shape of the dose curve; as a rule, active = well fitted curve in the direction sought with a large enough effect in the repeat runs; inconclusive = weak or mixed curves; inactive = no such curve, though single readings can be large; an effect the other way counts as inactive or inconclusive.
# What was measured:
# [1] = qHTS assay to identify small molecule antagonists of the vitamin D receptor (VDR) signaling pathway - cell viability counter screen (AID 743225); also: nearly all actives have a fitted effect of over 50% in size
# In short: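 Viability counter screen run in the same wells as the beta-lactamase reporter assay: HEK 293T VDR-UAS-bla cells, 16 h compound exposure at 37C with 3 nM (final) 1-alpha,25-dihydroxyvitamin D3. CellTiter-Glo luminescence, 30 min, room temperature.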
# [2] = qHTS assay to identify small molecule agonists of the NFkB signaling pathway - cell viability counter screen (AID 1159515; calls by dose curve; also: nearly all actives have a fitted effect of over 55% in size; also: potency is read from the fitted curve at half-maximal effect)
# In short: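 Cells are seeded (2,000 NFkB-bla ME-180 per well), rested overnight, and dosed with DMSO-dissolved compounds for 5 hr at 37 C. Viability is then read by CellTiter-Glo luminescence after 30 min at room temperature.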
# [3] = qHTS assay to identify small molecule agonists of the endoplasmic reticulum stress response signaling pathway (AID 1159516; active = well fitted activation curve with a large enough effect in the signal ratio in the repeat runs, not every such curve was filed as active; the % refers to the signal ratio)
# In short: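 Cells are seeded at 1,500 per well and incubated overnight. Compounds in DMSO are added for 5 hr at 37 C, then beta-lactamase FRET substrate for 2 hr at room temperature, and fluorescence at 460 and 530 nm is measured.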
# [4] = qHTS assay to identify small molecule antagonists of the retinoid-related orphan receptor gamma (ROR-gamma) signaling pathway - cell viability counter screen (AID 1159520); also: nearly all actives have a fitted effect of over 50% in size; also: potency is read from the fitted curve at half-maximal effect
# In short: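 Tet-on ROR gamma CHO cells were given compounds for 2 hr, then doxycycline hyclate at 1 uM final, and incubated 16 hr at 37 C. Viability was measured as ATP content by CellTiter-Glo luminescence.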
# [5] = molecular target: Nuclear receptor ROR-gamma (Homo sapiens) (UniProt P51449); experiment: qHTS assay to identify small molecule antagonists of the retinoid-related orphan receptor gamma (ROR-gamma) signaling pathway (AID 1159521; also: nearly all actives have a fitted effect of over 50% in size; also: potency is read from the fitted curve at half-maximal effect)
# In short: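 Luminescence readout (ONE-Glo, 30 min RT) after 16 h doxycycline induction; loss of signal scored as antagonism. CHO cells with TET-inducible RORγ and RORE-LUC reporter; compounds added 2 h before 1 uM final doxycycline.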
# [6] = qHTS assay to identify small molecule agonists of the AP-1 signaling pathway - cell viability counter screen (AID 1159525; calls by dose curve; also: nearly all actives have a fitted effect of over 55% in size; also: potency is read from the fitted curve at half-maximal effect)
# In short: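 Same-well cytotoxicity counter screen of the Tox21 10K library in ME-180 cells. The readout is ATP-dependent luminescence after 5 h compound treatment. Data are normalised to DMSO and tetra n-octyl ammonium bromide controls.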
# [7] = molecular target: Retinoic acid receptor RXR-alpha (Homo sapiens) (UniProt P19793); experiment: qHTS assay to identify small molecule agonists of the RXR signaling pathway (AID 1159527; calls by dose curve; also: nearly all actives have a fitted effect of over 35% in size; also: potency is read from the fitted curve at half-maximal effect)
# In short: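 Agonist mode; 9-cis retinoic acid positive control. HEK 293T UAS-bla reporter cells, 2% charcoal-stripped FBS, 16 hr compound exposure at 37 C/5% CO2. LiveBLAzer B/G FRET substrate 2 hr RT; ex 405, em 460/530 nm.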
# [8] = qHTS assay to identify small molecule agonists of the RXR signaling pathway - cell viability counter screen (AID 1159529); also: nearly all actives have a fitted effect of over 50% in size; also: potency is read from the fitted curve at half-maximal effect
# In short: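 Luminescence from CellTiter-Glo (30 min, RT) measured viability in the same wells as the beta-lactamase reporter readout. Cells: GeneBLAzer RXR-alpha HEK 293T, 2% charcoal-stripped FBS. Compound exposure 16 hr, 37 C.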
# [9] = qHTS assay to identify small molecule antagonists of the retinoid acid receptor (RAR) signaling pathway - cell viability counter screen (AID 1159551); also: nearly all actives have a fitted effect of over 35% in size
# In short: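 Cells (C3RL4) are plated, incubated overnight, dosed with compound in DMSO, then given retinol at 1 uM final. After 6 h at 37 C, CellTiter-Glo is added and luminescence read following 30 min at room temperature.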
# [10] = qHTS assay to identify small molecule agonists of the retinoic acid receptor (RAR) signaling pathway (AID 1159553); also: potency is read from the fitted curve at half-maximal effect
# In short: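 Seed C3RL4 reporter cells at 1,000 per well and incubate overnight at 37 C. Add compounds in DMSO, incubate 6 hr. Add luciferase reagent, wait 30 min at room temperature, read luminescence.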
# [11] = qHTS assay to identify small molecule antagonists of the estrogen related receptor (ERR) signaling pathway from Tox21 library - cell viability counter screen (AID 1224834); also: nearly all actives have a fitted effect of over 30% in size; also: potency is read from the fitted curve at half-maximal effect
# In short: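 ERR cells, 2,000/well; 6 h settle at 37 C/5% CO2; pin-tool compound transfer in DMSO; 17.5 h at 37 C; CellTiter-Fluor, 30 min; fluorescence intensity.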
# [12] = qHTS assay to identify small molecule agonists of the endoplasmic reticulum stress response signaling pathway - cell viability counter screen (AID 1159517; calls by dose curve; also: nearly all actives have a fitted effect of over 50% in size; also: potency is read from the fitted curve at half-maximal effect)
# In short: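 Steps: seed 1,500 ESRE-bla HeLa cells per well; incubate overnight at 37 C, 5% CO2; add compounds in DMSO for 5 hr; run FRET substrate 2 hr RT; add CellTiter-Glo, wait 30 min, read luminescence.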
# [13] = qHTS assay to identify small molecule agonists of the AP-1 signaling pathway (AID 1159526; calls by dose curve; also: potency is read from the fitted curve at half-maximal effect)
# [14] = qHTS assay to identify small molecule antagonists of the retinoic acid receptor (RAR) signaling pathway (AID 1159552; also: nearly all actives have a fitted effect of over 50% in size; also: potency is read from the fitted curve at half-maximal effect)
# In short: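 Luminescence from a RARE luciferase reporter in C3RL4 cells served as read-out. Cells received compounds together with 1 uM final retinol and incubated 6 hr at 37 C before detection reagent was added for 30 min at room temperature.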
# Retinoic acid receptor RXR-alpha (Homo sapiens), sequence (P19793 whole entry, looked up): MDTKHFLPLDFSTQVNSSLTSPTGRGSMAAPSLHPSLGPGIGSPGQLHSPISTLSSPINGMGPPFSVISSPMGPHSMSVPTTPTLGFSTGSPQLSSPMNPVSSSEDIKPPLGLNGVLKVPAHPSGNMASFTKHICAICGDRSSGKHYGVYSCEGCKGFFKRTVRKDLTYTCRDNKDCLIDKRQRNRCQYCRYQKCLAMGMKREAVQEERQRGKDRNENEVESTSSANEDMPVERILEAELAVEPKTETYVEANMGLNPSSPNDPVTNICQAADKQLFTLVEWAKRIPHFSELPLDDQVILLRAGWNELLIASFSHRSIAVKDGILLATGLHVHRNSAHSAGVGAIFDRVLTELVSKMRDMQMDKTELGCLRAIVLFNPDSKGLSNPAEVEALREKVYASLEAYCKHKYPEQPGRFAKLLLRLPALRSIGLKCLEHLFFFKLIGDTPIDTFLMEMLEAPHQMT
Compound,Potency [1],Potency [2],Potency [3],Potency [4],Potency [5],Potency [6],Potency [7],Potency [8],Potency [9],Potency [10],Potency [11],Potency [12],Potency [13],Potency [14]
COc1c2c(cc3c1OCO3)CCN(C)C2,inactive,inactive,inactive,inactive,inactive,inactive,inactive,inactive,inactive,inactive,inactive,,,
CCOP(=O)(OCC)Oc1cc(C)nc(C(C)C)n1,inactive,inactive,,inactive,inactive,inactive,inactive,inactive,inactive,,inactive,inactive,inactive,
CC(Cc1ccc(OCC(=O)O)cc1)NCC(O)c1csc(C(F)(F)F)n1 (configuration not stated),,inactive,,inactive,inactive,inactive,,inactive,inactive,,inactive,inactive,inactive,
Nc1cc(Cl)ccc1Cl,inactive,inactive,,inactive,inactive,inactive,inactive,inactive,inactive,,inactive,inactive,inactive,
CN(C)CCc1c[nH]c2ccccc12,inactive,inactive,inactive,inactive,inactive,inactive,,inactive,inactive,inactive,inactive,,,inactive
Cc1c([N+](=O)[O-])c(C)c([N+](=O)[O-])c(C(C)(C)C)c1[N+](=O)[O-],,inactive,inactive,inactive,,inactive,12.3 µM (active),,inactive,inactive,inactive,,inactive,inactive
O.O.O.O=C([O-])[C@H]([O-])[C@@H]([O-])C(=O)[O-].O=C([O-])[C@H]([O-])[C@@H]([O-])C(=O)[O-].[K+].[K+].[Sb+3].[Sb+3],inactive,inactive,inactive,,1.94 µM (active),,,,,,17.3 µM (active),,,
C[C@]12C/C(=C/O)C(=O)C[C@@H]1CC[C@@H]1[C@@H]2CC[C@@]2(C)[C@H]1CC[C@]2(C)O,,inactive,,61.7 µM (active),30.9 µM (active) and 29.8 µM (active),inactive,,24.8 µM (active),inactive,,55 µM (active),24.8 µM (active) and 16.9 µM (active),inactive,24.6 µM (active) and 26.6 µM (active)
Cc1cc(C2CC2)nc(Nc2ccccc2)n1,,inactive,inactive,,inactive,,,,,19.3 µM (active),,,,inactive
COC(=O)/C=C(\C)OP(=O)(OC)OC,,inactive,,inactive,inactive,inactive,inactive,inactive,inactive,,inactive,inactive,inactive,inactive
Brc1ccc(Oc2ccc(Br)cc2Br)c(Br)c1,inactive,inactive,,inactive,inactive,inactive,inactive,,inactive,13.7 µM (active),,inactive,inactive,inactive
C[C@]12Cc3cn[nH]c3C[C@@H]1CC[C@@H]1[C@@H]2CC[C@@]2(C)[C@H]1CC[C@]2(C)O,inactive,23.9 µM (active),inactive,inactive,13.3 µM (active),23.9 µM (active),,6.01 µM (active),inactive,,,,,inactive
Cc1ccc2cc3c(ccc4ccccc43)c3c2c1CC3,inactive,inactive,,inactive,inactive,inactive,inactive,inactive,,,,inactive,inactive,inactive
CC(Cc1ccc2c(c1)OCO2)NO (configuration not stated),,inactive,inactive,inactive,,inactive,inactive,inactive,inactive,inactive,inactive,,inactive,inactive
O=C(NC(=O)c1ccccc1Cl)Nc1ccc(OC(F)(F)F)cc1,inactive,inactive,,inactive,inactive,inactive,inactive,,inactive,inactive,,inactive,inactive,inactive
CC1CCCC1,inactive,inactive,inactive,inactive,inactive,inactive,,inactive,,inactive,inactive,,,inactive
CC(=O)[O-].CC(=O)[O-].[Co+2],inactive,inactive,inactive,,,inactive,,inactive,inactive,,inactive,,inactive,
CC(C)=CC1C(C(=O)OC(C#N)c2cccc(Oc3ccccc3)c2)C1(C)C (configuration not stated),,inactive,,inactive,inactive,inactive,,inactive,inactive,,,inactive,inactive,
C#CC1(O)CCCCC1,inactive,inactive,,inactive,inactive,inactive,inactive,,inactive,inactive,inactive,inactive,inactive,inactive
CCCCON=O,,inactive,inactive,inactive,,inactive,inactive,inactive,,inactive,inactive,,inactive,inactive
O=C(O)CCCCCCNC1c2ccccc2CCc2ccccc21,inactive,inactive,,inactive,inactive,inactive,inactive,inactive,inactive,inactive,inactive,inactive,10.7 µM (active),inactive
